Not all results are given here.
aSyn 5UTR act: Activators working through SNCA 5'UTR binding (MLPCN). alpha-synuclein 5'UTR reporter, activators screen. activity score, % (tested at 7.5 µM), hits read low. actives 7.1% (n = 300,000). AID 1814; in the data active = activity score below about -60%
Each line names hits and unclear results; the compound was inactive in the other large screens.

Cn1c(-c2ccc(Cl)nc2)nc2ccccc21	aSyn 5UTR act -65
O=C(Nc1ccc(Cc2ccncc2)cc1)c1ccco1	aSyn 5UTR act -75
COc1ccc2c(C(=O)CN3CCSCC3)c[nH]c2c1	aSyn 5UTR act -62.5
CCOC(=O)Cn1c(=NC(=O)c2ccc([N+](=O)[O-])s2)sc2ccccc21	aSyn 5UTR act -180
Cc1cc(N2CCCC2)nc(-c2ccccc2O)n1	aSyn 5UTR act -62
CCSc1nnc(NC(=O)c2cc(C)oc2C)s1	aSyn 5UTR act -161.4
O=C(Nc1ccc(C(F)(F)F)cn1)Nc1cccs1	aSyn 5UTR act -75.9
O=C(Nc1nc2cc3c(cc2s1)OCCO3)c1ccc(N2C(=O)CCC2=O)cc1	aSyn 5UTR act -65
CC(On1c(-c2ccccc2)nc2ccc(Cl)cc21)C(=O)O (configuration not stated)	aSyn 5UTR act -62
CC(C)(C)c1nnc(N/N=C/c2cc(Br)ccc2O)n(N)c1=O	none
O=C(Nc1ccc2c(c1)nc1n2CCOC1)C1CCCCC1	aSyn 5UTR act -106
O=C(/C=C/c1ccc(O)cc1)c1ccccc1	aSyn 5UTR act -118
COc1ccc(-c2csc(NC(=O)CSc3nc(C)cs3)n2)cc1	aSyn 5UTR act -152.9
Nc1ccc(-c2nc3ncccc3o2)c(Cl)c1	aSyn 5UTR act -104
O=C(Nc1ccc(-c2nc3cccnc3s2)cc1)c1ccc(Br)o1	aSyn 5UTR act -159
COc1ccc(/C(C)=N/NC(=O)c2cccc(S(=O)(=O)N3CCCC3)c2)c(O)c1	none
Oc1c(Cl)cc(Cl)cc1C=Nc1cc(C(F)(F)F)ccc1N1CCc2ccccc2C1	aSyn 5UTR act -98
O=C(Nc1cccc(Cl)c1)c1csc(-c2ccccc2)n1	aSyn 5UTR act -121
Cc1cccc(Oc2nc(-c3ccccn3)nc3ccccc23)c1	aSyn 5UTR act -111
O=C(Cn1cnc2ccccc2c1=O)c1ccc(OC(F)F)cc1	aSyn 5UTR act -73.0
COc1ccc(C2=NN(CN3C(=O)C(=O)c4ccccc43)C(c3ccc(OC)cc3)C2)cc1 (configuration not stated)	aSyn 5UTR act -182
CCCn1nnc(NC(=O)c2cc3ccccc3o2)n1	aSyn 5UTR act -156
COc1ccc(-c2csc(Nc3ccccc3)[n+]2Cc2ccccc2)cc1	aSyn 5UTR act -95.1
Cn1cc(/C=C(\C#N)C(=O)Nc2ccccc2O)c2ccccc21	aSyn 5UTR act -118
CN(C)c1ccc(/C=C/C(=O)c2ccccc2O)cc1	aSyn 5UTR act -197
COc1cc(/C=N/NC(=O)c2cc(-c3ccccc3)sc2N)cc(OC)c1OC	aSyn 5UTR act -70
Fc1ccc2nc(N3CCOCC3)sc2c1	aSyn 5UTR act -131
CC(C)NC(=O)c1ccccc1NC(=O)/C=C/c1cccc([N+](=O)[O-])c1	none
O=C(O)c1cccc(CSc2nnc(-c3ccc(Cl)cc3)o2)c1	none
Cc1cc(C)c2c(N)c(C(=O)Nc3ccccc3Br)sc2n1	aSyn 5UTR act -133
Cc1ccc(-c2csc(NC(=O)c3ccc([N+](=O)[O-])o3)n2)cc1	aSyn 5UTR act -234
CC(=O)Nc1nc2cccc([N+](=O)[O-])c2s1	aSyn 5UTR act -68
Cc1ccc(NC(=O)Nc2cnccn2)cc1C	aSyn 5UTR act -68
CCN(CC)CCn1c(=O)n(-c2ccc(Cl)cc2)c(=O)c2c3c(sc21)CN(C)CC3	aSyn 5UTR act -66.5
CCN(CC)S(=O)(=O)c1ccc(-c2cn3cc(Cl)ccc3n2)cc1	aSyn 5UTR act -91.5
Cc1cccc(N(C(=O)c2nsc(Cl)c2Cl)C(C(=O)NC2CCCC2)c2ccc(O)cc2)c1 (configuration not stated)	aSyn 5UTR act -82
O=C(/C(=C/c1ccc(Cl)cc1)c1nc2ccccc2[nH]1)c1cccs1	aSyn 5UTR act -178
CC1=NN(c2ccccc2)C(=O)C1N=Nc1ccccc1 (configuration not stated)	aSyn 5UTR act -222.4
CCCCNc1c(-c2ccc(SC3CCCCC3)cc2)nc2ccccn12	aSyn 5UTR act -83.0
O=C(CC1=NCCNC(c2ccccc2)C1)c1ccccc1O (configuration not stated)	aSyn 5UTR act -145.2
CCOc1ccc(C(=O)Nc2nc3ccccc3[nH]2)cc1OCC	aSyn 5UTR act -172.0
Cc1ccccc1OC(C)C(=O)Nc1ccc2c(c1)OCCO2 (configuration not stated)	aSyn 5UTR act -71
CCOC(=O)c1cccc(NC(=O)c2cncc(Br)c2)c1	aSyn 5UTR act -82
COC(=O)c1ccc(C)c(NS(=O)(=O)c2ccc3c(c2)OCCO3)c1	none
O=C1CCN(Cc2ccccc2)CCN1CCSc1ccccc1	aSyn 5UTR act -78
CC(=O)NC1Sc2ccccc2N=C1c1ccccc1 (configuration not stated)	aSyn 5UTR act -181
C(/CCc1ccccc1)=N\Nc1nc2ccccc2[nH]1	aSyn 5UTR act -67
COc1cc(/C=N/N=C(\N)c2nonc2N)ccc1O	aSyn 5UTR act -78.1
Cc1nc2c(-c3ccc(Cl)cc3)c(C)[nH]n2c(=O)c1Cc1ccccc1	none
COC(=O)c1cc(=O)n(Cc2ccc3c(c2)OCO3)c(=Nc2ccc(F)c(Cl)c2)s1	aSyn 5UTR act -65.6
CCOc1nc(NCc2ccco2)nc(Nc2ccccc2F)n1	aSyn 5UTR act -108
CC1CC1C(=O)Nc1nc2ccc(Cl)cc2s1 (configuration not stated)	aSyn 5UTR act -134.1
CCc1ccc(CN(C(=O)c2cc3ccccc3oc2=O)C2CCS(=O)(=O)C2)cc1 (configuration not stated)	aSyn 5UTR act -143.8

Screening results from PubChem.
